Source: PubChem BioAssay
Hits are enriched below; roughly 8% of the tested compounds scored in any of these assays.
Lassa entry inh: qHTS for Inhibitors of binding or entry into cells for Lassa Virus | 300,000 tested, 1.2% active | Potency, µM (series often up to 37.9 µM), for inactives: at the top dose activity change, negative = inhibition, most hits filed as inhibitors | AID 540256, 2011 | Lassa virus pseudotype entry inhibition, cell reporter; calls by dose curve; tested in HEK293 cells; note: potency is the fitted concentration of half-maximal effect; % is set by controls: 0 for no effect and ±100 for the full control effect; nearly all actives have a fitted effect of over 50% in size
HCV inh: qHTS Assay for Inhibitors of Hepatitis C Virus (HCV); 340,000 tested, 3.4% active; Potency, µM (top dose mostly 41.8 µM), for the others: top-dose activity change, negative = inhibition, actives largely listed as inhibitors; Huh7.5.1 HCVcc-Cre infection, luciferase reporter, 44 h; active = well fitted inhibition curve with a large enough effect; inconclusive = small, poorly fitted or top-dose-only effect, or another doubt; inactive = no such curve, though single readings can be large or run the other way; note: potency is the fitted concentration of half-maximal effect; % is set by controls: 0 for no effect and ±100 for the full control effect
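Seed cells (1,000/well) for 4 h; treat with compound and infect with HCVcc-Cre, moi about 0.5. Incubate 44 h, then detect luciferase activity.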
SARS PLP yeast: qHTS of Yeast-based Assay for SARS-CoV PLP | S. cerevisiae expressing SARS-CoV PLpro, growth rescue | 330,000 tested, 0.19% active | Potency, µM (highest dose often 32.9 µM), without a hit: at the top dose activity, positive = growth rescue, hits mostly activators; calls by dose curve; note: potency is the fitted concentration of half-maximal effect; 0% is about no effect; nearly all actives have a fitted effect of over 55% in size
Marburg entry inh: qHTS for inhibitors of binding or entry into cells for Marburg Virus; Marburg virus pseudotyped entry inhibition, cell reporter; Potency, µM (highest dose often 37.8 µM), for inactives: top-dose activity change, negative = inhibition, usual class: inhibitors; 300,000 tested, 1.8% active; calls by dose curve; tested in HEK293 cells; note: potency is the fitted concentration of half-maximal effect; % is set by controls: 0 for no effect and ±100 for the full control effect
HCMV antiviral: qHTS Assay for inhibitors of the human cytomegalovirus (HCMV) | HFF cells, HCMV-luciferase reporter, 72 h; active compounds read low | activity change, negative = inhibition, % at 57.5 µM | 410,000 tested, 4.5% active | AID 1259415, 2018; in the data active = activity change below about -60%; inconclusive = no clear call, values can overlap the other calls; inactive = above about -39%; note: % is set by controls: 0 for no effect and ±100 for the full control effect
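Two-dose cell screen: HFF monolayers treated with compounds and infected with luciferase-expressing HCMV at 1 PFU/cell, 72 h at 37C, then lysed for luciferase measurement.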
FMDV inh: High Throughput Screening for Foot and Mouth Disease Virus Antivirals | Potency, µM (doses to about 57.9 µM), for inactives: at the top dose activity change, negative = inhibition, actives largely listed as inhibitors | 410,000 tested, 1.2% active | FMDV antiviral cell-based qHTS; calls by dose curve; tested in HEK293T cells; note: read-out not given here; potency is the fitted concentration of half-maximal effect; % is set by controls: 0 for no effect and ±100 for the full control effect; nearly all actives have a fitted effect of over 45% in size
Active calls of the source: *; u = inconclusive; x = not tested or not shown; ! = a repeat was not active; [ ] = remark or other dose.

SMILES	Lassa entry inh	HCV inh	SARS PLP yeast	Marburg entry inh	HCMV antiviral	FMDV inh
Cc1ccccc1NC(=O)c1c(NC(=O)C(C)Oc2cccc(Cl)c2)sc2c1CCCC2 (stereo unspecified)	-2.5%[46.1 µM]	x	x	x	31.8	-5.2%
COc1ccc(OCc2cccc(C(=O)O)c2)cc1	u	4.0%	-13.4%	u	-18.3	1µM*
O=C(O)CCNC(=O)OCC1c2ccccc2-c2ccccc21	x	17.8%	0.1%	x	u	-12.7%
Nc1ncnc2c1ncn2[C@@H]1O[C@H](COP(=O)(O)CP(=O)(O)OP(=O)(O)O)[C@H](O)[C@H]1O	x	x	x	4.7%	x	x
Cc1ccc(-c2nc(CS(=O)CC(=O)N3CCN(c4ccc(Cl)cc4)CC3)c(C)o2)cc1 (stereo unspecified)	u	x	x	x	-70.7*	-23.9%
O=C(Nc1ccccn1)c1ccc(Br)c(S(=O)(=O)N2CCCCC2)c1	4.0%	18.8%	9.5%	8.3%	3.5	u
N#Cc1nc(-c2cccs2)oc1NCc1ccccc1	17.5%	5.8%	-23.3%	5.9%[46.1 µM]	16.3	9.9%
O=C(N/N=C/c1ccc(O)c(O)c1)c1cccc(S(=O)(=O)N2CCCCC2)c1	6.7%	18.4%	8.4%	5.1%	11.8	-12.4%
O=C(CSc1ncc(S(=O)(=O)c2ccc(Cl)cc2)c(=O)[nH]1)Nc1ccc2c(c1)OCCO2	x	x	x	1.8%[46.1 µM]	4.0	-8.9%
COc1ccccc1Nc1cc(C(=O)N2CCc3ccccc3C2)c2ccccc2n1	x	x	-8.3%	x	x	x
O=C(NCc1cccnc1)C(=O)NCC(c1cccnc1)N1CCN(c2ccccc2F)CC1 (stereo unspecified)	-2.8%[46.1 µM]	x	x	x	-5.0	0.0%
BrC(=C\c1ccccc1)/C=N/Nc1nc(N2CCOCC2)nc(N2CCOCC2)n1	-17.1%	u	-46.5%	7.94µM*	32.3	-25.7%
Cc1ccc(S(=O)(=O)N2CCC(=O)N(CCOC(=O)Nc3cccc(Cl)c3)CC2)cc1	-1.0%	u	5.6%	-0.5%	-64.3*	8.6%
COc1ccc(/C=C2/SC(=S)N(CCCC(=O)Nc3cccc(O)c3)C2=O)cc1	u	u	1.6%	7.94µM*	-97.1*	4.2%
CCN(CC)CCOCCOc1cc(C)c(Cl)c(C)c1	-25.1%	11.2µM*	-2.1%	u	-72.3*	x
CC1CCN(c2nc3ccc(C(=O)O)cc3s2)CC1	0.631µM*	25.4%	-16.2%	u	-78.3*	u
Cc1cccn2c(=O)cc(COc3cccc(NC(=O)COc4ccc(F)cc4)c3)nc12	-12.4%[46.1 µM]	x	x	x	-90.4*	u
CCOc1ccc(N(CC)C(=O)CSc2n[nH]c(-c3ccccc3)n2)cc1	u	x	x	x	-6.1	-15.8%
Cc1ccc(C(=O)CC2(O)C(=O)N(Cc3ccccc3)c3ccc(Br)cc32)cc1 (stereo unspecified)	u	x	x	x	35.3	-8.3%
CCCNC(=O)c1ccc(CN2CCc3ccccc3C2)cc1	7.2%	-19.0%	-14.7%	-10.8%	20.1	0.0%
CN(Cc1ccccc1)C(=O)CSc1nc2ccccc2c(=O)n1Cc1ccco1	5.8µM*	u	1.9%	6.51µM*	-80.2*	x
Cc1ccc(S(=O)(=O)Nc2cccc3ncccc23)s1	8.91µM*	u	-36.7%	10µM*	x	28.2µM*
COc1ccc2c(c1)C(=O)N1[C@H]3c4cc(Cl)ccc4OC[C@@H]3[C@H](c3ccccc3)[C@]1(C)C(=O)N2	x	u	4.5%	x	-60.4*	-21.9%
Cc1ccc(C)c(N2CCN(S(=O)(=O)c3cc(-c4cc(C)no4)ccc3C)CC2)c1	-27.8%[46.1 µM]	x	x	x	0.0	-22.5%
CCOc1ccc(NC(=S)N(CCc2c(C)[nH]c3ccccc23)Cc2ccco2)cc1	2.1%	u	-10.2%	0.5%	-13.0	-16.9%
SMILES	Lassa entry inh	HCV inh	SARS PLP yeast	Marburg entry inh	HCMV antiviral	FMDV inh
COc1ccc(CN2CCc3ccccc3C2)c(OC)c1OC	5.2%	18.6%	-12.2%	-4.5%	-14.0	-2.3%
COc1ccccc1N1CCN(c2ncc3c(n2)CCN(Cc2ccccc2F)C3)CC1	13.4%[46.1 µM]	x	x	x	1.0	-11.6%
CCN1CCN(C(c2ccc(C(F)(F)F)cc2)c2ccc3cccnc3c2O)CC1 (stereo unspecified)	u	7.08µM*	-10.6%	u	-84.8*	u
O=C(c1ccc2c(c1)OCO2)N1CCOc2ccc(CN3CCC(Oc4cccnc4)CC3)cc2C1	x	x	x	x	x	-13.4%
O=C(c1c(F)cccc1F)N1CCCC(c2nc(-c3ccc(Cl)cc3)no2)C1 (stereo unspecified)	x	11.2µM*	-14.3%	x	-15.5	1.2%
CNc1nc(-c2ccc3c(c2)CCN3C(=O)c2ccccc2C)cs1	u	u	-1.1%	u	-34.9	7.5%
O=C(c1cccc(Oc2ccccc2)c1)N1CCN(c2ccccn2)CC1	u	u	-1.5%	u	-71.6*	-13.5%
O=C(O)CCc1[nH]c2ccccc2c1Sc1ccccc1	-0.3%	28.2%	0.1%	u	-32.9	-15.6%
Cc1nnc(N(C)C(=O)c2ccncc2)s1	x	-5.5%	0.4%	x	0.5	9.1%
O=C1CCSc2ccc(S(=O)(=O)Nc3ccc(Cl)c(C(F)(F)F)c3)cc2N1	3.0%[46.1 µM]	x	x	x	5.7	24.9%
COc1ccc(C(=O)Nc2nc(C)c(C(C)=O)s2)cc1S(=O)(=O)N1CCOCC1	x	-16.3%	-6.9%	x	-91.7*	-10.4%
COc1ccccc1-c1ncn(Cc2cccc(-c3ccccc3)c2)c1CC(C)C	x	x	x	x	u	28.2µM*
CCOc1ccc(C(=O)C2CCN(CC(=O)Nc3ccccc3N3CCOCC3)CC2)cc1	18.3µM*	u	-2.6%	u	u	-22.5%
O=C(O)c1ccc(S(=O)(=O)NN=Cc2c[nH]c3ccccc23)cc1	x	x	x	x	6.7	-2.2%
CCN(C(=O)c1cnc(N2CCOCC2)c2ccccc12)c1cc(C)ccc1C	5.01µM*	x	x	x	-0.4	-23.5%
O=C(N/N=C/c1cc(Br)ccc1OC(=O)c1ccc(Br)cc1)c1ccncc1	5.62µM*	3.16µM*	-2.7%	1µM*	-16.4	0.0%
COc1ccc(-n2ccc(=O)c(C(=O)O)n2)cc1	29.9%[46.1 µM]	18.5%	0.1%	4.6%[46.1 µM]	26.3	0.0%
CCCCNC(=S)N/N=C/c1ccccc1F	-8.5%	u	12.6µM*	u	-6.8	9.8%
COc1ccc(-n2c(C)cc(/C=C3\C(=O)NN(c4ccccc4)C3=O)c2C)cc1	8.3%	-2.5%	1.7%	16.9%	60.1	46.6%
